About 79,000 compounds went through this panel and 15% of them were active in at least one assay; those are over-represented in the sample as a whole. Values without a mark were called inactive. Calls of active or inactive are those of the source. No stated cut-off is given here; in the data, active means growth inhibition above about 70%; inactive means the rest.

The nature of experiment [1]: NCI Yeast Anticancer Drug Screen. Data for the rad50 strain (AID 155).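 Further: 0% = growth of vehicle-only cultures of the same strain.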 To be noted: S. cerevisiae rad50 strain growth inhibition; at 50.0 µM; active compounds read high. The essentials:
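Cells are treated with compound, grown, and their growth is then scored against vehicle-only cultures of the same repair-deficient yeast strain.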

The nature of experiment [2]: NCI Yeast Anticancer Drug Screen. Data for the mec2-1 strain (AID 157). To be noted: S. cerevisiae mec2-1 strain, at 50.0 µM, active compounds read high. The essentials: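 Using mec2-1 yeast: add compound, measure growth, express inhibition versus vehicle-treated cultures.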
The nature of experiment [3]: NCI Yeast Anticancer Drug Screen. Data for the sgs1 mgt1 strain (AID 161).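 Further: 0% = growth of cultures given vehicle only.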 To be noted: S. cerevisiae sgs1 mgt1 strain, at 50.0 µM, active compounds read high. The procedure, abridged:
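Yeast cells carrying a defined DNA-repair defect were exposed to test compounds. Growth inhibition was measured relative to vehicle-treated controls.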

Experiment [4] can be described thus: NCI Yeast Anticancer Drug Screen. Data for the cln2 rad14 strain (AID 165).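 Further: 0% = growth equal to vehicle treated cultures.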 To be noted: S. cerevisiae cln2 rad14 strain, at 50.0 µM, active compounds read high. The essentials:
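Yeast strain cln2 rad14, bearing defects in cell cycle control and DNA repair, serves as the test system; values reflect growth inhibition compared with vehicle.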

Experiment [5] in a line: NCI Yeast Anticancer Drug Screen. Data for the bub3 strain (AID 167). To be noted: S. cerevisiae bub3 mutant strain, at 50.0 µM, active compounds read high. The essentials: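 Part of a panel of yeast mutants defective in DNA damage repair or cell cycle regulation. Each strain is grown with compound, and inhibition is calculated relative to solvent-treated cultures.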
Experiment [6] in a line: NCI Yeast Anticancer Drug Screen. Data for the mlh1 rad18 strain (AID 175). To be noted: S. cerevisiae mlh1 rad18 strain growth inhibition; at 50.0 µM; active compounds read high. The essentials:
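Steps: expose repair-defective yeast to compound; measure growth; express inhibition against vehicle-treated controls.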

As for `CCC1CN2CCc3cc(OC)c(OC)cc3C2CC1(O)C#N` (stereo not given), the growth inhibition was 9.9% in experiment [1]; 18.9% in experiment [2]; -5.9% in experiment [3]; 0.6% in experiment [4]; 12.8% in experiment [5]; 39% in experiment [6].
For the compound `COc1cc2ccnc([C@@H](OC(=O)c3ccccc3)c3ccc(OC)c(OC)c3OC)c2cc1OC`, the growth inhibition in experiment [1] is 10.4%; in experiment [2], 9.25%; in experiment [3], 40.9%; in experiment [4], 6.25%; in experiment [5] it was 0.05%; in experiment [6], 52.4%.
For the compound `CCOC(=O)c1cnc(C)nc1Nc1ccccc1`, the growth inhibition was 5.75% in experiment [1]; 11.4% in experiment [2]; -0.8% in experiment [3]; -21.4% in experiment [4]; 0.9% in experiment [5]; -23.7% in experiment [6].
Turning to `Cn1c(=O)oc2cc([N+](=O)[O-])c(Cl)cc21`, the growth inhibition in experiment [1] was -2.9%; in experiment [2], 4.25%; in experiment [3], -0.85%; in experiment [4], -1.35%; in experiment [5], -6.6%; in experiment [6] it was 6.75%.
Regarding `CN(C)S(=O)(=O)C1(c2ccccc2)CCCC1`, the growth inhibition in experiment [1] is 15.1%; in experiment [2], 9.85%; in experiment [3] it was 6.2%; in experiment [4], -1.5%; in experiment [5] it was -7%; in experiment [6], 1.9%.
In the case of `CN1C(c2ccccc2)=C(C#N)C(=O)CC(c2ccccc2)N1C` (stereo not given), the growth inhibition in experiment [1] was 26.1%; in experiment [2], 11.6%; in experiment [3], 30.2%; in experiment [4], 14.8%; in experiment [5], 11.4%; in experiment [6], 21.2%.
With `COC1C(O)CC(OC2CC(OC3CC(O[C@@H]4C(=O)c5c(cc6cc(OC7CC(OC8CC(O)C(O)C(C)O8)C(O)C(C)O7)c(C)c(O)c6c5O)C[C@H]4[C@H](OC)C(=O)[C@@H](O)[C@@H](C)O)OC(C)C3O)OC(C)C2O)OC1C` (stereo not given in full), the growth inhibition is 38.7% in experiment [1]; 28.9% in experiment [2]; 41.7% in experiment [3]; 43.7% in experiment [4]; 49.5% in experiment [5]; 48.5% in experiment [6].
As for `CN(CCS)C(=N)N`, the growth inhibition is 4.75% in experiment [1]; -14.9% in experiment [2]; 2.55% in experiment [3]; 7.8% in experiment [4]; -0.65% in experiment [5]; -11.4% in experiment [6].
For `O=c1[nH]cc(CO)c(=O)[nH]1`, the growth inhibition in experiment [1] is 0.35%; in experiment [2] it was 4.8%; in experiment [3] it was -1.7%; in experiment [4], 6%; in experiment [5], 11.9%; in experiment [6], -4%.
`CCc1ccc(O)cc1`: the growth inhibition is -3.4% in experiment [1]; -25.9% in experiment [2]; 13.3% in experiment [3]; 5.85% in experiment [4]; -11.9% in experiment [5]; 6.3% in experiment [6].
Take `CC(=O)OC(OC(C)=O)c1ncccc1C(=O)OC(C)C`: the growth inhibition in experiment [1] is -14.6%; in experiment [2], -13.2%; in experiment [3] it was -14.7%; in experiment [4], 10.8%; in experiment [5], -8.45%; in experiment [6], -21.7%.
Turning to `O=C(O)C(CCOc1ccccc1)CCOc1ccccc1`, the growth inhibition is 0.7% in experiment [1]; -15.2% in experiment [2]; 3.5% in experiment [3]; -10.4% in experiment [4]; -9.15% in experiment [5]; -26.3% in experiment [6].
For the compound `CCC[CH2][Sn]([CH2]CCC)([O]C(=O)c1ccc(OC)c(OC)c1OC)[O][Sn]([CH2]CCC)([CH2]CCC)[O]C(=O)c1ccc(OC)c(OC)c1OC`, the growth inhibition in experiment [1] was 85.7% (active); in experiment [2] it was 85% (active); in experiment [3] it was 86.3% (active); in experiment [4], 85.2% (active); in experiment [5], 87.2% (active); in experiment [6], 86.3% (active).
In the case of `COC(=O)Nc1nc2ccc(C3c4c(n[nH]c4C)CC(C)(O)C3C(C)=O)cc2[nH]1` (stereo not given), the growth inhibition in experiment [1] is 20.4%; in experiment [2] it was 3.85%; in experiment [3], -7.3%; in experiment [4], -6.5%; in experiment [5], 0.45%; in experiment [6], 10.6%.
In the case of `BrC1=C(c2ccccc2)SC(Br)=C(c2ccccc2)S1`, the growth inhibition in experiment [1] was 1.55%; in experiment [2], 4.45%; in experiment [3] it was 1.2%; in experiment [4], 21.7%; in experiment [5] it was 5.45%; in experiment [6], 3.75%.
Turning to `CC(CCc1ccccc1)NC(=O)c1ccccc1` (stereo not given), the growth inhibition in experiment [1] is 5%; in experiment [2], -40.1%; in experiment [3], -1.45%; in experiment [4], 11.2%; in experiment [5], 10.7%; in experiment [6], -16.6%.
`COC(=O)c1cc(-c2ccc(F)cc2)[nH]c(=O)c1C#N`: the growth inhibition is 6.3% in experiment [1]; -10.4% in experiment [2]; 15.3% in experiment [3]; 13.4% in experiment [4]; -25.8% in experiment [5]; 16.6% in experiment [6].
As to `CCCCc1c2c([n+]([O-])c3c1CCCC3)CCCC2`, the growth inhibition in experiment [1] was 29.4%; in experiment [2], 30.3%; in experiment [3], 54.1%; in experiment [4], -11.2%; in experiment [5], 17.2%; in experiment [6], 20.1%.
As for `O=C(C[n+]1ccccc1)c1ccc([N+](=O)[O-])cc1`, the growth inhibition is -3.35% in experiment [1]; -2.2% in experiment [2]; -4.45% in experiment [3]; -30.1% in experiment [4]; -6.7% in experiment [5]; 38.7% in experiment [6].
With `COc1ccc(C(=O)Cc2ccc3ccccc3n2)cc1`, the growth inhibition in experiment [1] is -4.75%; in experiment [2], 16.7%; in experiment [3] it was -6.8%; in experiment [4] it was -24.9%; in experiment [5], -10.8%; in experiment [6], 4.45%.

For the origin of these results see PubChem BioAssay (NCI).
